PrP UTR inh – inhibition of PrP 5' UTR reporter expression. cell-based PrP 5' UTR mRNA reporter, plate reader. inhibition, % (test concentration not listed). 0.35% of 340,000 active; in the data active means inhibition above about 52%; further: 0 = median of the neutral control wells
PrPC surface inh – inhibitors of human cell surface prion protein PrPC, primary screen, cell-based, TR-FRET. Major prion protein (Homo sapiens), P04156. TR-FRET read-out. inhibition, % at 13.8 µM. 0.43% of 370,000 active. AID 720596, 2013; in the data active means inhibition above about 24%; further: 0% = median of the test wells and 100% = reference compound wells
CCHFV vOTU inh – CCHFV vOTU protease inhibitors, primary screen, biochemical, Pep-AMC substrate, fluorescence | Crimean-Congo hemorrhagic fever virus L polyprotein viral ovarian tumor (vOTU) protease … | 0.55% of 370,000 active | AID 651958, 2012 | inhibition, % at 11.5 µM; in the data active means inhibition above about 30%; further: 0% = vehicle wells with enzyme and 100% = no enzyme wells
SARS 3CLpro inh – SARS-CoV 3CLpro protease inhibitors, primary screen, biochemical, quenched FRET; Replicase polyprotein 1ab (Severe acute respiratory syndrome coronavirus), P0C6X7; recombinant SARS-CoV 3CLpro, quenched FRET peptide cleavage; inhibition, % at 6 µM; 0.14% of 290,000 active; in the data active means inhibition above about 12%
PrP UTR cherry – prion 5' UTR mRNA inhibition, cherry-pick retest. inhibition, % at 2.5 µM. AID 504592, 2011. cell-based prion protein 5' UTR reporter, plate reader. shares compounds with PrP UTR inh. 48% of 1,100 active; in the data active means inhibition above about 54%; inconclusive means no clear call, values can overlap the other calls
Active calls of the source: *; ? = inconclusive; . = no result given. In the library only some 1.3% were active in any assay of this set; here they are far more common.

SMILES | PrP UTR inh | PrPC surface inh | CCHFV vOTU inh | SARS 3CLpro inh | PrP UTR cherry
Nc1cc(=O)[nH]c(SCCSc2cc(Cl)ccc2Cl)n1 | 57.7* | 10.8 | 11.4 | 0.0 | 39.2
COc1cc(C2c3cc4c(cc3OC(NNC(N)=O)C2C)OCO4)cc(OC)c1OC (stereo unspecified) | 52.3* | 11.0 | -0.7 | . | 86.8*
CCOc1ccc(N(CC(=O)Nc2ccc(C)cc2C)S(C)(=O)=O)cc1 | -5.0 | -1.8 | 11.8 | 0.8 | .
COc1cc(CN(C)CC(=O)c2[nH]c(C)c(C(C)=O)c2C)ccc1OC(F)F | -29.3 | 2.4 | 6.9 | -0.4 | .
Cc1ccc(N2C(=O)CC(SCC(=O)Nc3ccc(S(N)(=O)=O)cc3)C2=O)cc1 (stereo unspecified) | -35.3 | 3.0 | 4.0 | -2.7 | .
Cc1cccc(N(NC(=O)C(C)(C)O)C(=O)c2ccccc2)c1 | 67.5* | 1.1 | 10.5 | 1.4 | -30.1
CC1=CC2OC3CC4OC(=O)C=CC=CC(=O)OCCC(C)C(O)C(=O)OCC2(CC1O)C4(C)C31CO1 (stereo unspecified) | 93.6* | . | . | . | 97.0*
CCOc1ccccc1C1C2=C(COC2=O)Nc2cc3c(cc21)OCO3 (stereo unspecified) | 64.2* | 9.6 | -11.7 | -1.3 | 81.6*
COc1cc(/C=C2\COC/C(=C\c3cc(OC)c(OC)c(OC)c3)C2=O)cc(OC)c1OC | 89.1* | -2.6 | -13.5 | 1.2 | 96.8*
CCOC(=O)c1c(C)[nH]c(C(=O)OCCOc2ccccc2C)c1C | 81.5* | -6.2 | 10.9 | -4.5 | -59.9
O=C(c1ccc2ncsc2c1)N1CCCCC1 | -46.0 | 1.1 | -6.3 | -4.8 | .
COc1ccc(/C=C(\NC(=O)c2cccs2)C(=O)N2CCOCC2)cc1OC | -2.7 | 1.5 | 7.7 | 1.0 | .
Nc1cc(=O)[nH]c(SCCSc2ccccc2F)n1 | 24.2 | 1.2 | 2.0 | 2.3 | .
CCN1C(=O)CS/C1=N\S(=O)(=O)c1ccc(Cl)cc1 | -10.5 | 6.8 | -10.3 | 0.2 | .
COc1cccc(C(=O)NCCSCc2ccccc2Cl)c1 | 5.0 | 16.3 | 21.3 | 0.4 | .
O=C(C[n+]1ccccc1)N/N=C/c1c(F)cccc1Cl | 58.6* | 2.5 | -14.8 | -4.2 | -3.5
CCN(CC)c1ccc(/C=C(/C#N)C(=O)NC(C)C)o1 | 82.0* | -22.3 | 10.6 | -4.0 | -24.1
O=C(NNC(=O)c1cccs1)c1ccco1 | 64.4* | -2.8 | 11.1 | 5.3 | 88.4*
Cn1c(=O)oc2cc(S(=O)(=O)N3CCC(C(=O)N4CCN(c5ccccc5)CC4)CC3)ccc21 | -26.2 | 4.8 | 1.7 | -5.5 | .
O=C(NCC(=O)N1CCN(Cc2ccccc2)CC1)c1ccc(Cl)cc1 | -17.9 | 0.1 | -5.8 | -4.3 | .
COCn1cnc(-c2ccccc2)c1-c1ccccc1 | -17.8 | -8.8 | 1.4 | . | .
COC(=O)c1ccc2c(c1)c(-c1ccccc1)c(-c1ccccc1)n2C | 84.6* | -2.5 | 10.5 | . | -27.4
CC(C)(C)c1ccc(C(=O)CS(=O)(=O)c2ccccc2)cc1 | -48.2 | 0.7 | -4.4 | 3.9 | .
CCOc1ccc(NC(=O)Nc2cccc(C(=O)O)c2)cc1 | 88.0* | 8.5 | 13.8 | 3.3 | 91.0*
COC(=O)C1CCC(=O)N1C(c1ccc(OC)cc1)c1cc(OC)c(OC)c(OC)c1 (stereo unspecified) | 56.1* | 8.0 | -5.9 | . | 88.6*
SMILES | PrP UTR inh | PrPC surface inh | CCHFV vOTU inh | SARS 3CLpro inh | PrP UTR cherry
CCCNC(=O)c1ccccc1N1CCN(CCCCN2C(=O)C3CCCCN3C2=O)CC1 (stereo unspecified) | -13.8 | -8.6 | -3.9 | -4.9 | .
CCOC(=O)Cc1csc(N/N=C/c2ccc(Cl)cc2)n1 | 65.9* | 2.2 | 21.4 | 3.3 | 2.5
O=C(O)c1ccc(COc2ccc(CO)cc2Cl)cc1 | -62.2 | 0.1 | 5.3 | -1.9 | .
COc1cc(C2c3cc4c(cc3C(OC3OC5COC(c6cccs6)OC5C(O)C3O)C3COC(=O)C23)OCO4)cc(OC)c1O (stereo unspecified) | 71.4* | 12.9 | 0.9 | 1.0 | 61.0*
NC(=O)CC(NC(=O)Cc1cccc2ccccc12)c1ccc(NCc2ccc(F)cc2)c([N+](=O)[O-])c1 (stereo unspecified) | 74.7* | -7.5 | 10.3 | . | -27.5
COc1ccc(NC(=O)c2nn(C34CC5CC(CC(C5)C3)C4)cc2[N+](=O)[O-])cc1 | -20.6 | 4.8 | -12.2 | 1.6 | .
O=C(CC(Nc1ccc(Cl)cc1Cl)C(=O)O)c1ccccc1 (stereo unspecified) | 62.9* | -6.2 | 7.1 | -2.6 | 16.1
CCOC(=O)c1[nH]c(C)c(/C(O)=C2\C(=O)C(=O)N(CCN3CCOCC3)C2c2cccs2)c1C (stereo unspecified) | -15.1 | 18.1 | 14.7 | -2.1 | .
O=C1OCC2=C1C(c1ccc(F)cc1)c1cc3c(cc1N2)OCO3 (stereo unspecified) | 49.8 | 12.8 | -32.0 | -7.0 | .
COc1ccc(/C(N)=N/OC(=O)CCc2ccccc2)cc1OC | -21.9 | 5.3 | 1.4 | 4.5 | .
Cc1ccc(C2=NO[C@@](CC(=O)O)(C(=O)Nc3ccc4c(c3)OCCO4)C2)cc1 | -18.1 | -0.1 | -8.3 | -3.5 | .
Cc1nc(C)n(C(C)CNC(=O)c2ccco2)n1 (stereo unspecified) | 60.7* | -2.1 | -11.5 | 1.1 | 3.5
CCN1C/C(=C/c2cccc([N+](=O)[O-])c2)C(=O)/C(=C/c2cccc([N+](=O)[O-])c2)C1 | 66.5* | -13.2 | 24.1 | 1.3 | 61.2*
C(=N\Nc1nc2ccccc2[nH]1)/c1ccccn1 | 51.7* | 10.3 | -7.3 | -2.7 | ?
C=CCC(=O)NC1CCCc2c1cnn2-c1cc(F)cc(F)c1 (stereo unspecified) | -55.2 | -5.6 | -7.9 | 2.0 | .
O=C(NCC1CCCCC1)c1ccc(F)c(S(=O)(=O)N2CCOCC2)c1 | -27.4 | 10.5 | 6.9 | . | .
CC(Sc1nc(-c2ccccc2)cc(=O)[nH]1)C(=O)O (stereo unspecified) | 1.3 | 5.6 | -9.8 | 4.5 | .
CC(C)CC(NC(=O)CNC(=O)C1O[C@@H]2OC(C)(C)O[C@@H]2[C@H]2OC(C)(C)O[C@@H]12)C(=O)O (stereo partly specified) | -1.5 | -2.0 | 0.5 | -4.1 | .
O=S1(=O)CC(N2CCCCC2)C(N2CCCCC2)C1 (stereo unspecified) | 69.3* | 0.7 | -1.3 | -3.1 | -6.2
COc1ccc(C(C#N)=C2C=CC(=NO)C(C)=C2Cl)cc1 | 71.3* | 1.4 | -7.1 | . | -34.9
O=C(O)C(=Cc1cc2c(cc1[N+](=O)[O-])OCO2)c1cc2c(cc1Br)OCO2 | -22.7 | -8.1 | 12.8 | . | .
C=C(C=O)CC1CC(O)[C@]2(C)OC3CC4OC5C[C@]6(C)O[C@]7(C)CCC8OC9C[C@]%10(C)OC%11C(C)=CC(=O)OC%11CC%10OC9C[C@@H](C)C8OC7CC6O[C@]5(C)CC5OC5C4OC3CC2O1 (stereo partly specified) | 85.1* | . | . | -1.9 | 97.6*
O=C1CCCCC1Sc1nnc(-c2ccc3c(c2)OCO3)o1 (stereo unspecified) | 55.5* | 6.0 | -1.1 | 3.6 | ?
COc1ccc(-c2cc(C(=O)N/N=C(\C)c3ccco3)c3ccccc3n2)c(OC)c1 | -13.9 | 1.7 | -3.3 | -2.4 | .
COc1ccccc1NC(=O)CC1CCCC1 | 1.6 | 0.0 | 2.9 | -10.3 | .
Cc1nn(-c2ccccc2Cl)c(Cl)c1/C=N/Nc1nc2ccccc2s1 | 86.8* | 6.2 | 20.1 | 2.0 | 81.4*

Source: PubChem BioAssay (several laboratories)
